Experimental data as given in PubChem BioAssay.

The molecules below were run against Dickkopf-related protein 1 (Homo sapiens) (UniProt O94907) (assay: DKK1 binders on small-molecule microarrays, primary screen, biochemical, small-molecule microarray, 635 nm fluorescence scan (AID 1106;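 further: score merges emission near 667 nm with signal to noise over three replicate slides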)). Conditions: DKK1 binding, higher = more signal.
Dickkopf-related protein 1 (Homo sapiens), sequence (O94907 whole entry, looked up): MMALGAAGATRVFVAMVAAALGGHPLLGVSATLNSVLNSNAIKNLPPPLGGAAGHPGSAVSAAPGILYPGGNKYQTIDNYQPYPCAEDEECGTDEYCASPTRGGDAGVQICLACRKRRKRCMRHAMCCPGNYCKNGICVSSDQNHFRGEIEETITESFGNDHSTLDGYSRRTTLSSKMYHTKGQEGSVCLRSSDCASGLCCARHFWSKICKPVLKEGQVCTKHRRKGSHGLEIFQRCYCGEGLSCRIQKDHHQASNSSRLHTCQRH

Row | Structure (SMILES) | composite z-score
1 | COc1ccc([Si](C)(C)[C@H]2[C@H](CC(=O)N3CCC[C@H]3CO)O[C@@]3(C(=O)N(Cc4cccc(N5C(=O)COc6ccccc65)c4)c4ccccc43)[C@@H]2C)cc1 | 0.519
2 | CC(=O)OC[C@H]1O[C@H](C#CCCCc2ccccc2)C=C[C@@H]1OC(C)=O | 0.3
3 | CC(C)[C@H](NC(=O)OC(C)(C)C)[C@@H](O)CC(=O)OC(C)(C)C | -0.327
4 | COCCCNC(=O)[C@]1(CCC(=O)OC(C)(C)C)N=C(c2ccc(OCCCO)cc2)O[C@@H]1c1ccccc1N=[N+]=[N-] | 0.0998
5 | C[C@@H]1C=CCC(=O)OC[C@H](C)C(=O)N[C@@H](C)C(=O)OC1 | 0.814
6 | COC(=O)[C@@]1(Cc2ccc(F)cc2)[C@H]2c3cc(C(=O)N(C)C)n(Cc4ccc(OC)c(OC)c4)c3C[C@H]2CN1C(=O)c1ccccc1 | -0.686
7 | CCCCCN1CC=CC23O[C@@H]4C=CCOC(=O)[C@@H]4[C@H]2C(=O)N(CCCCCCO)[C@@H]3C1=O (stereo not given in full) | -1.54
8 | COc1ccc(O[C@H]2C=C[C@@H](c3ccccc3)O[C@@H]2COC(=O)CCC(C)=NO[C@H](C)c2cn([C@@H]3COC[C@H]3O)nn2)cc1 | 0.583
9 | C#C[C@@H]1Oc2ccccc2S(=O)(=O)N2CCC[C@H]12 | 0.407
10 | CC(C)(C)OC(=O)CC[C@]1(C(N)=O)COC(c2ccc(OCCCO)cc2)=N1 | -0.385
11 | COc1ccc(O[C@H]2C=C[C@@H](c3ccccc3)O[C@@H]2COC(=O)CCC(C)=NOC[C@@H](C)[C@H](OCc2ccccc2)C(C)C)cc1 | -0.698
12 | Cc1ccc(F)cc1S(=O)(=O)N[C@@H]1CCN(Cc2ccc(CC(C)C)cc2)C1 | -0.0911
13 | CCc1cc2c(nc1CC)CCN(CCC(C)=NOC(C)CN1CCCc3nc(C)c(C)cc31)C2 (stereo not given) | 1.03
14 | Cc1ccc(S(=O)(=O)N[C@@H]2COC(=O)[C@H](C)COC(=O)CC=C[C@H]2C)cc1 | 1.8
15 | O=C1C[C@@H](O)[C@@H](O)[C@@H]2[C@@H]3C(=O)N(Cc4ccc5c(c4)OCO5)C(=O)[C@@H]3CC[C@@H]12 | 0.78
16 | CN1C(=O)[C@@]2(CCC(=O)OC(C)(C)C)N=C(c3ccc(OCCCO)cc3)O[C@H]2c2ccccc21 | -0.0485
17 | COCCOC(=O)N1C(=O)[C@@]2(c3cc(C#CC4(O)CCCCCC4)ccc31)[C@H](C(=O)N1CCN(c3ncccn3)CC1)[C@H]1C(=O)O[C@H](c3ccccc3)[C@H](c3ccccc3)N1[C@@H]2c1ccc(OCCO)cc1 | 0.738
18 | CCOC(=O)[C@H](CC(C)C)NC(=O)CCC1CC(OC(=O)NCc2cccc3ccccc23)CC2(CCCC(COC(=O)NCCc3ccccc3OC)O2)O1 (stereo not given in full) | 0.555

Row | Structure (SMILES) | composite z-score
19 | COC(=O)[C@H](C)NC(=O)CCC1CC(OC(=O)NCc2cccc3ccccc23)CC2(CCCC(COC(=O)NCCc3ccc(Cl)cc3)O2)O1 (stereo not given in full) | 0.302
20 | O[C@@H](Cc1ccccc1)[C@H]1C2C=CCCC(c3ccccc3)=C2CN1Cc1cccc(Cl)c1 (stereo not given in full) | 0.473
21 | O=C1[C@H]2[C@H]3[C@H](O)[C@H](O)CC(=NO[C@@H]4O[C@H](CO)[C@@H](O)[C@H](O)[C@H]4O)[C@@H]3CC[C@H]2C(=O)N1Cc1ccccc1 | -0.0034
22 | COCCOC(=O)N1C(=O)[C@@]2(c3cc(C#CCNC(N)=O)ccc31)[C@H](c1ccccc1OCCO)N1[C@H](c3ccccc3)[C@H](c3ccccc3)OC(=O)[C@H]1[C@@H]2C(=O)N1CCN(c2ncccn2)CC1 | 0.0239
23 | O=C1[C@H]2[C@H]3[C@H](O)[C@H](O)CC(=NO[C@@H]4O[C@H](CO)[C@@H](O)[C@H](O)[C@H]4O)[C@H]3CC[C@H]2C(=O)N1Cc1ccccc1 | -0.566
24 | CC(C)(C)N1C(=O)[C@H]2[C@H]3[C@H](O)[C@H](O)CC(=NO[C@@H]4O[C@H](CO)[C@@H](O)[C@H](O)[C@H]4O)[C@@H]3CC[C@H]2C1=O | 1.15
25 | O=C1[C@H]2[C@H]3[C@H](O)[C@H](O)CC(=NO[C@@H]4O[C@H](CO)[C@@H](O)[C@H](O)[C@H]4O)[C@H]3CC[C@H]2C(=O)N1C1CCCCC1 | -0.191
26 | CC[C@@H](c1ccccc1)n1c(=O)n2n(c1=O)[C@H]1[C@H](O)[C@@H]3O[C@@H]3C(=NOCC(C)C)[C@H]1CC2 | 0.202
27 | CCCC[C@@H](O)C1=C(C)C[C@H]2C(=O)N(Cc3ccccc3)C(=O)[C@H]2[C@H]1CO | 0.524
28 | CC(C)=C1C(=O)C(c2ccccc2)=C2CN3C(=O)N(CCc4ccccc4)C(=O)[C@]3(Cc3ccc(F)cc3)[C@H]21 | -1.92
29 | N#Cc1ccc(NN2C(C(O)c3cc(C(F)(F)F)cc(C(F)(F)F)c3)C=CC3C(=O)N(c4ccccc4)C(=O)C32)cc1 (stereo not given) | -0.62
30 | [N-]=[N+]=NCc1ccccc1[C@@H]1OC(c2ccc(OCCCO)cc2)=N[C@]1(Cc1ccccc1)C(=O)N1CCOCC1 | 0.315
31 | CC(CCN1CCCCc2nc(C)c(C)cc21)=NOC(C)CN1CCCCc2nc(C)c(C)cc21 (stereo not given) | 1.68
32 | O=C(NN=C1C[C@@H](O)[C@@H](O)[C@@H]2[C@@H]3C(=O)N(c4cccc(Oc5ccccc5)c4)C(=O)[C@@H]3CC[C@H]12)OCc1ccccc1 | -0.0924
33 | CCOC(=O)CCN1C(=O)[C@H]2[C@H]3[C@H](O)[C@H](O)CC(=O)[C@H]3CC[C@H]2C1=O | 0.745
34 | O=C1O[C@@H](c2ccccc2)[C@@H](c2ccccc2)N2[C@@H](c3ccc(OCCO)cc3)[C@]3(C(=O)Nc4ccc(C#CCCO)cc43)[C@@H](C(=O)N3CCCCCCC3)[C@H]12 | 1.78
35 | c1ccc(C2NCCc3c2[nH]c2ccccc32)cc1 (stereo not given) | 0.0559
